An excerpt weighted towards active compounds, which were near 1.1% of everything screened.
ERK EGF inh: blocks ERK signaling stimulated by EGF. HEK293-V1b, EGF-stimulated phospho-ERK AlphaScreen. Potency, µM (top dose mostly 11.5 µM), inactives show at the highest dose activity change, negative = inhibition, most hits filed as inhibitors. actives 0.41% (n = 130,000). AID 1454;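 also: plate controls were stimulated vehicle wells for no effect and unstimulated vehicle basal for full effect; nearly all actives have a fitted effect of over 55% in size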
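Stably V1b-transfected HEK293 cells; 30 min compound, then EGF 25 nM final for 5 min at 37C; 10 min lysis; phospho-ERK by AlphaScreen after 5 hr beads at room temperature.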
KinaseGlo FLuc: Kinase-Glo luciferase inhibition (counter-screen); Q27757; Kinase-Glo luciferase, ATP luminescence, 8 min; Potency, µM (series often up to 38.3 µM), for inactives: at the top dose activity change, negative = inhibition, most hits filed as inhibitors; actives 0.28% (n = 200,000); AID 1379; also: nearly all actives have a fitted effect of over 60% in size
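Substrate mix (final 50 mM imidazole pH 7.2, 50 mM KCl, 7 mM MgCl2, 10 uM ATP, 0.01% Tween 20, 0.05% BSA) plus pin-tool compound, then Kinase-Glo detection mix; 8 min ambient, luminescence read.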
IMPase Li cell: cell-permeable IMPase inhibitors with lithium potentiation. CHO-M1 cells, IP1 TR-FRET (IP-One), carbachol + lithium. Potency, µM (top dose mostly 59.4 µM), for the others: at the highest dose activity, negative = IMPase inhibition, actives largely listed as inhibitors. actives 0.35% (n = 210,000);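 also: IP1 builds up when IMPase is blocked and the TR-FRET signal falls; plate controls were basal vehicle for no effect and high inhibitor control for full effect; nearly all actives have a fitted effect of over 50% in size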
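CHO cells stably expressing M1 receptor (2000/well, cultured 16–30 h) treated 30 min at 37C with compound plus low lithium. Cytosolic IP1 by TR-FRET (665/620 ratio and 620 channel) after 10 min lysis; AC50 by Hill fit.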
NPSR antag: blocks cAMP signaling of the human neuropeptide S receptor. Q6W5P4. CHO-NPSR cells, cAMP TR-FRET, antagonist mode. Potency, µM (top dose mostly 38.3 µM), for the others: at the highest dose activity change, negative = inhibition, hits mostly inhibitors. actives 1% (n = 220,000); also: nearly all actives have a fitted effect of over 50% in size
Target sequence (Q6W5P4 whole entry, looked up): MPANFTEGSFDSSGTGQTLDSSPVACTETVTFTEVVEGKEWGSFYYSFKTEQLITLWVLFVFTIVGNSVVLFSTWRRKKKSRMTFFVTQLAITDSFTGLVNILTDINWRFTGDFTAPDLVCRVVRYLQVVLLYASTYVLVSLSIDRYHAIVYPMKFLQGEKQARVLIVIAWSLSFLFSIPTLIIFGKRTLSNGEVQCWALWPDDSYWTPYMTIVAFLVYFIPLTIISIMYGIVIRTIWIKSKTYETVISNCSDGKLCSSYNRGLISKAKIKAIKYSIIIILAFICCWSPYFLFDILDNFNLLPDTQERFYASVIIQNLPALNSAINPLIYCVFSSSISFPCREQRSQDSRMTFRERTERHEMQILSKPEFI
Starred values were filed as active, the others as inactive; ? = inconclusive; · = not tested or not shown; ! = not active in a repeat; [ ] = another dose, or the depositor's remark. Calls follow the shape of the dose curve; as a rule, active = well fitted curve in the direction sought with a large enough effect; inconclusive = small, poorly fitted or top-dose-only effect, or another doubt; inactive = no such curve, though single readings can be large; an effect the other way counts as inactive or inconclusive. Unless noted, % is scaled to controls: 0 for no effect and ±100 for the full control effect; potency is read from the fitted curve at half-maximal effect.

SMILES	ERK EGF inh	KinaseGlo FLuc	IMPase Li cell	NPSR antag
CN1/C(=C\C=C2/SC(=S)NC2=O)C(C)(C)c2ccccc21	25.1µM*	-12.7%	27.3%	?
C=CCC(O)(/C=C/c1ccccc1)c1ccccc1 (centres undefined)	-2.0%	-0.9%	4.9%	·
COC(=O)Cc1[nH]n(-c2nc3ccccc3s2)c(=O)c1C(C)=O	·	?	15.5%[38.3 µM]	-4.3%[46.1 µM]
CN=C1S/C(=C\c2ccc(N3CCOCC3)cc2C)C(=O)N1C	0.3%	1.0%	4.6%	12.7%
CC(C)C(NS(=O)(=O)c1c(Cl)cccc1Cl)C(=O)OCC(=O)c1c[nH]c2ccccc12 (centres undefined)	25.1µM*	-1.5%	1.7%	-36.8%
CN(C)c1ccc(N=C/C=C2/N(C)c3ccccc3C2(C)C)cc1	14.1µM*	-2.8%	26.4%	-47.1%
CC(C)(C)OC(=O)N[C@@H](Cc1ccccc1)c1nnc(S(=O)(=O)Cc2ccccc2)o1	·	1.0%	30.8%[38.3 µM]	?
Cc1ccc(-n2c(C)cc(C3N=C(N)Nc4nc5ccccc5n43)c2C)c(C)c1 (centres undefined)	·	-1.6%	40.6%[38.3 µM]	10µM*
O=C(C[C@@H](c1ccccc1)N1CCCCC1)c1ccccc1	·	-16.2%[7.66 µM]	6.8%	·
O=c1c2c(-c3cccs3)csc2[nH]c(=S)n1-c1ccccc1	·	-3.8%	10µM*	?
O=C1C(Cl)=C(NCCCO)C(=O)c2ccccc21	·	-6.7%	42.8%[38.3 µM]	-8.5%[46.1 µM]
c1ccc(-c2nnc3sc(-c4ccncc4)nn23)cc1	·	-0.1%	31.1%[38.3 µM]	1.8%[46.1 µM]
C1CCC(C(C[C@@H]2CCCCN2)C2CCCCC2)CC1	9.9%[25.7 µM]	-2.4%[17.1 µM]	11.2%	·
O=C(O)c1ccc(Cn2c(SCc3cc(=O)n4cc(Br)ccc4n3)nc3ccsc3c2=O)cc1	-2.0%	2.2%	?	10µM*
O=C(N/N=C/c1ccc2c(c1)OCO2)c1ccc2c(c1)OCCO2	5.3%	-15.1%	4.4%	-11.6%
Cc1ccccc1OCc1nc(-c2ccc(NC(=O)c3ccco3)cc2)no1	-3.9%	-18.7%	4.0%	-14.2%[46.1 µM]
Nc1nc(-c2ccc(Cl)c(Cl)c2)c(-c2ccncc2)s1	7.6%	2.2%	0.3%	·
O=C(O)c1cc(-c2ccc(Cl)s2)nc2ccccc12	4.4%	3.3%	11.2µM*	6.31µM*
COc1ccccc1CN=Cc1[nH]c2ccc(Br)c(Cl)c2c1O	·	-6.9%	7.08µM*	20.2%[46.1 µM]
CCOc1ccc2nc(/N=C/c3c(C)[nH]n(-c4ccccc4)c3=O)sc2c1	3.3%	?	0.3%	5.0%
CCOC(=O)c1ccc(/C=C2/C=C(c3ccccc3)N(c3ccc(Cl)c(C(=O)O)c3)C2=O)cc1	5.4%	-5.8%	-2.7%	12.6µM*
CC1(C)CC(C(CCN(Cc2ccccc2)C(=O)c2ccco2)c2ccc(F)cc2)CCO1 (centres undefined)	22.4µM*	-3.2%	18.7%	?
CCOc1cccc(NC(=O)CSc2nc(C)c3c(c2C#N)CCCC3)c1	·	-8.2%	3.98µM*	5.3%[46.1 µM]
Cc1ccccc1OCc1nc2ccccc2[nH]1	3.5%	12.6µM*	12.5%	7.3%
O=C(c1ccco1)N(CCC(c1ccccc1)c1ccco1)Cc1ccc(F)cc1 (centres undefined)	·	-0.4%	19.9%[38.3 µM]	?
SMILES	ERK EGF inh	KinaseGlo FLuc	IMPase Li cell	NPSR antag
Cc1ccc2nc(-c3ccc(SCC(=O)Nc4ccc5c(c4)OCCO5)nc3)[nH]c2c1	-7.7%	-6.8%	14.1%	-1.7%
Cc1ccc2c(Cl)c(C(=O)Nc3ccc4c(c3)OCO4)sc2c1	0.4%	-1.0%	?	6.31µM*
O=C(O)c1ccc(N/N=C/c2ccc3c(c2)OCO3)cc1	3.3%	3.98µM*	19.0%	55.5%
Cc1ccc(S(=O)(=O)NCC(=O)OCC(=O)c2ccc(Br)s2)cc1	·	-3.2%	10µM*	23.0%[46.1 µM]
O=[N+]([O-])c1cc(S(=O)(=O)N2CCCC2)ccc1NN=C1CCCCC1	-2.0%	2.6%	6.9%	-10.8%
O=C1ON=C(c2ccccc2)/C1=C/c1ccc(OS(=O)(=O)c2ccccc2)cc1	5.3%	2.8%	4.2%	6.31µM*
CC1(C)S[C@@H]2[C@H](NC(=O)C(N)c3ccccc3)C(=O)N2[C@H]1C(=O)O (some centres undefined)	20.8%[25.7 µM]	-2.1%[17.1 µM]	·	·
O=C(O)c1ccc(CNCc2ccccc2)cc1	·	0.0%[7.66 µM]	-2.6%	·
CCN(CC)Cc1ccc(NC(=O)c2sc3cc(Cl)ccc3c2Cl)cc1	28.2µM*	·	·	-46.7%
c1ccc(-c2nnc3sc(-c4csc5c4CCCC5)nn23)cc1	·	-4.6%	27.6%	10µM*
Cc1ccccc1OCc1nc(-c2ccc(NC(=O)c3ccc4c(c3)OCO4)cc2)no1	·	-8.4%	-4.8%[38.3 µM]	10µM*
Cc1nc2c(cnn2-c2ccccc2Cl)c(=O)n1-c1ccc(N2CCC(C)CC2)cc1	·	15.7%	44.3%[38.3 µM]	12.6µM*
O=C(O)c1cc2c(cc1S(=O)(=O)O)[C@H]1[C@@H](C3[C@H]2[C@@]2(Cl)C(Cl)=C(Cl)C3(Cl)C2(Cl)Cl)[C@]2(Cl)C(Cl)=C(Cl)C1(Cl)C2(Cl)Cl (some centres undefined)	·	-20.6%[7.66 µM]	-7.8%	·
COc1nc(-c2ccccc2)ccc1-c1noc(-c2ccc(F)cc2)n1	·	-1.9%	8.91µM*	-16.3%[46.1 µM]
CCOC(=O)CSC1=C(C#N)C(c2ccc(OC)cc2)C2=C(CC(C)(C)CC2=O)N1 (centres undefined)	·	5.9%	10µM*	-20.4%[46.1 µM]
Cc1cc(C(=O)Nc2ccccc2)oc1C	·	12.6µM*	-4.4%[38.3 µM]	-7.2%[46.1 µM]
Cc1cnc(CNc2ccnc(-c3ccoc3)n2)cn1	·	·	7.1%	·
CC#C[C@]1(O)CC[C@H]2[C@@H]3CCC4=CC(=O)CCC4=C3[C@@H](c3ccc(N(C)C)cc3)C[C@@]21C	-5.2%[57.5 µM]	13.7%	11.7%	12.6µM*
Cc1ccc(S(=O)(=O)/N=C2/C=C(Sc3ncn[nH]3)C(=O)c3ccccc32)cc1	?	-1.2%	28.1%	10µM*
COC(=O)c1cc(Br)c(=O)n(-c2nccs2)c1	·	0.4%	10µM*	?
Oc1cc2c(cc1O)C1c3ccc(O)c(O)c3OCC1(O)C2 (centres undefined)	11.2µM*!	?	4.3%	42.9%
CCc1cccc(C)c1NC(=S)NCC1CCN(c2ccc(OC)cc2)C1 (centres undefined)	10µM*	14.0%	24.0%	-49.9%
O=C(O)C[C@H](Nc1ccccc1)C(=O)O	·	-1.2%[7.66 µM]	-4.0%	·
CCN(CC)CCCNC(=O)c1cc2c(Cl)nc3ccccc3c2s1	-11.2%	-0.6%	11.4%	6.3%
CCOc1ccc(-c2cc(C(=O)N/N=C/c3ccc(O)c(OC)c3)[nH]n2)cc1	·	-7.5%	·	·
SMILES	ERK EGF inh	KinaseGlo FLuc	IMPase Li cell	NPSR antag
O=C1C(NS(=O)(=O)c2cccs2)=C(N2CCN(c3cccc(C(F)(F)F)c3)CC2)C(=O)c2ccccc21	·	-12.7%	25.3%[38.3 µM]	10µM*
Cc1ccc2nc(N/N=C\c3cccc(C)n3)cc(C)c2c1	·	-2.9%[7.66 µM]	5.4%	·
O=C(COc1ccccc1[N+](=O)[O-])N/N=C/c1ccc(O)c([N+](=O)[O-])c1	18.8%	-0.3%	12.9%	-22.6%
O=C(Nc1ccccc1)c1cc2ccccc2o1	7.6%	12.6µM*	4.9%	0.0%[46.1 µM]
COc1ccccc1CNc1ncnc2ccc(-c3cccc(NS(C)(=O)=O)c3)cc12	·	·	18.0%	·
OC(CN1CCNCC1)Cn1c2ccc(Br)cc2c2cc(Br)ccc21 (centres undefined)	28.2µM*	2.7%	7.5%	·
CC1=C(C(=O)O)N2C(=O)C(NC(=O)C(N)c3ccccc3)C2SC1 (centres undefined)	22.3%	-7.1%	·	·
